In article PMC4552634, “A New Set of Chemical Starting Points with Plasmodium falciparum Transmission-Blocking Potential for Antimalarial Drug Discovery” (PLoS ONE, 2015):
In all, about 13,000 compounds went through this assay and about 3,200 (25%) showed an effect of 50% or more. The list shows a part of the results.

What follows are compounds tested on P. falciparum stage V gametocytes. Conditions: 48 h, 5 µM; inhibitor.
Parameters: BacTiter-Glo ATP luminescence viability of purified stage V gametocytes in 384-well plates, per cent inhibition versus DMSO

Compound | % Inhibition [%]
Cc1cc(N[C@@H](Cc2ccccc2)C(=O)NCc2cccc(F)c2)nc(NCC2CCCCC2)n1 [TCMDC-134928] | 5.769
Cc1cc(N2CCN(CC3CCN(C)CC3)CC2)nc(Nc2ccc(Cl)cc2)n1 [TCMDC-137012] | 55.47
CN1CCN(CCCN(Cc2cccc(-c3ccc(CNCc4ccc5c(c4)OCO5)cc3)c2)C(=O)CCC2CCCC2)CC1 [TCMDC-140557] | 65.31
CCC(C)c1cnc2nc(N)nc(N)c2c1C (centres unmarked) [TCMDC-137718] | 7.013
O=C(Nc1cccc(-c2ccc(CN3CCCC3)cc2)c1)c1ccc(Cl)cc1 [TCMDC-132630] | 10.82
Cc1c(Cl)ccc2c(C(=O)Nc3ccncc3)cc(-c3cccnc3)nc12 [TCMDC-125224] | 6.226
O=C(NCCCCCN1CCC(c2c[nH]c3ccccc23)CC1)Nc1ccc(Cl)c(Cl)c1 [TCMDC-139117] | 79.3
NC(N)=Nc1ccc(OCCCCCOc2ccc(N=C(N)N)c(Cl)c2)cc1Cl [TCMDC-137577] | 34.57
O=C(CCNc1ccnc(NCCc2ccccc2)n1)Nc1ccccc1 [TCMDC-134809] | 42.97
CCC(C(=O)Nc1ccccc1)n1nc(-c2ccc(C)c(S(=O)(=O)N3CCCCC3)c2)ccc1=O (centres unmarked) [TCMDC-124712] | -71.76
COc1cc(CN2CCC(N3CCc4cc(NC(=O)c5cc(C)on5)ccc43)C2)ccc1F (centres unmarked) [TCMDC-135084] | -32.41
O=C(Nc1cccc(-c2ccc(-c3nc4ccc(C(F)(F)F)cc4[nH]3)cc2)c1)c1ccoc1 [TCMDC-136848] | -29.98
O=C(Nc1ccc2c(c1)CN(Cc1ccc(N3CCCC3)o1)CCC2)c1ccoc1 [TCMDC-134723] | -9.381
Cc1cc(NN=CC=Cc2ccccc2)c2ccccc2n1 [TCMDC-142074] | -83.64
COc1ccc(NC(=O)/C=C/c2ccc(-c3ccc(-c4noc(C)n4)cc3)cc2)cc1OCCN(C)C [TCMDC-138985] | 62.93
Cc1cc(NC(=O)[C@@H](Nc2ccc(C#N)c3ccccc23)C2CCCCC2)ccc1F [TCMDC-136635] | -42.79
CS(=O)(=O)CCNCc1nc(-c2ccc3ncnc(Nc4ccc(OCc5cccc(F)c5)c(Cl)c4)c3c2)cs1 [TCMDC-138499] | -12.17
Cc1cc(Cl)ccc1NC(=O)Nc1ccc2nccc(N3CCN(C)CC3)c2c1 [TCMDC-139357] | 8.372
Cc1[nH]c(C)c(-c2ccc(C(=O)c3ccccc3)cc2)c(=O)c1Br [TCMDC-137419] | 74.6
O=C(Nc1cccc(CN2CCCN(Cc3ncc[nH]3)CC2)c1)c1cc2ccccc2s1 [TCMDC-141877] | 80.03
O=C(/C=C/c1ccc(Cl)c(Cl)c1)NCCCCCCN1CCCN(C(=O)Nc2cc(F)cc(F)c2)CC1 [TCMDC-135941] | 5.109
COc1ccc(C(=O)N2CCC(C(=O)NC(C)c3ccc(-n4ccnc4)cc3)CC2)c2ccccc12 (stereo not drawn) [TCMDC-124603] | -15.82
O=C(Cc1cc(F)cc(F)c1)NC1CCN(c2ccnc3cc(Cl)ccc23)C1 (centres unmarked) [TCMDC-133667] | 8.938

Compound | % Inhibition [%]
CCCCCc1cc(O)c2c(c1)OC(C)(C)CC2C1=CCN(Cc2cccnc2)CC1 (centres unmarked) [TCMDC-131417] | -23.46
O=C(O[C@@H]1CN[C@H](C#Cc2cc3c(Nc4ccc5c(cnn5Cc5ccccc5)c4)ncnc3s2)C1)N1CCCC1 [TCMDC-135376] | 21.76
Cn1nc(-c2cccc(CNCCc3cccs3)c2)c2cnc(NC3CCCC3)nc21 [TCMDC-135031] | 12.01
CC(C)CCNc1nc(NCc2ccccc2)c2cc(O)ccc2n1 [TCMDC-138436] | 91.5
CC(=O)Oc1c(C2CCN(CCCCNC(=O)c3ccc(NC(=O)c4ccc(Cl)cc4)cc3)CC2)ccc2c1CCCC2 [TCMDC-138649] | 92.78
O=C(/C=C/c1ccc(Cl)c(Cl)c1)NCCCCCN1CCC(NC(=O)Nc2ccccc2Cl)CC1 [TCMDC-135710] | -61.78
O=S(=O)(NC1CCCCN(Cc2ccccc2O)C1)c1ccc(C(F)(F)F)cc1 (centres unmarked) [TCMDC-141803] | -6.826
CCCCNCC(O)COc1ccccc1-c1ccc(N/N=C/c2cccc3ccccc23)nn1 (centres unmarked) [TCMDC-139416] | 102.4
CC(C)(C)c1nn(-c2ccccc2)c2[nH]c(=O)c(CNCc3ccc4c(c3)OCO4)cc12 [TCMDC-123910] | 11.81
O=C(CCc1cnc[nH]1)Nc1ccc(-c2ccc(-c3nc4ccccc4[nH]3)cc2)cc1 [TCMDC-132156] | -24.85
N#Cc1ccc(NC(=O)Nc2ccc(OC(F)(F)F)cc2)cc1 [TCMDC-123773] | 69.14
O=C(OCC1CCN(Cc2ccccc2)C1)c1ccc(Cl)cc1 (stereo not drawn) [TCMDC-138995] | -9.252
Fc1cc(Cl)ccc1Nc1ccnc2cc(-c3ccc(CN4CCNCC4)o3)ccc12 [TCMDC-138394] | 83.09
CC(C)Oc1cc2c(cc1NS(=O)(=O)c1ccc(-c3ccc(Cl)s3)cc1F)CCN(C)CC2 [TCMDC-141582] | 18.13
C=CCn1c(C)cc(C(=O)COc2ccc(S(=O)(=O)N3CCOCC3)cc2[N+](=O)[O-])c1C [TCMDC-124326] | 33.1
CS(=O)(=O)CCNCc1cccc(-c2cc3c(Nc4ccc5c(cnn5Cc5ccccc5)c4)ncnc3s2)c1 [TCMDC-134664] | -36.31
O=C(CCc1cnc[nH]1)Nc1ccc(-c2ccc(-c3nc4ccc(F)cc4[nH]3)cc2)cc1 [TCMDC-136776] | 4.733
O=C(Nc1ccc(-c2csc(-c3nc4ccccc4[nH]3)c2)cc1)Nc1ccc(F)c(F)c1F [TCMDC-133221] | 23.86
O=C(Nc1cccc(-c2nn3ccccc3c2-c2ccnc(Nc3cccc(C(F)(F)F)c3)n2)c1)c1c(F)cccc1F [TCMDC-135527] | -78.64
Cc1ccccc1C1CCN(C2CCC(NC(=O)c3ccc4c(c3)-c3nocc3C(C)O4)CC2)CC1 (centres unmarked) [TCMDC-134101] | -36.23
CC(C)CCN1CCC(Oc2ccc(NC(=O)c3ccsc3)cc2Cl)CC1 [TCMDC-133973] | 36.47
CCCc1cc(NC2CCN(C)CC2)nc(Nc2ccc(F)cc2)n1 [TCMDC-134004] | 57.16
CCc1ccc(CN2CCCCC(NC(=O)c3cc(-c4ccccc4F)cs3)C2)cc1 (centres unmarked) [TCMDC-134461] | -44.42

Compound | % Inhibition [%]
CC(C)Oc1cc2c(cc1NS(=O)(=O)c1ccc(-c3ccc(Cl)cc3)cc1)CCN(C)CC2 [TCMDC-141459] | 21.1
O=c1cc(NCCCNCc2cccc(I)c2)[nH]c2ccccc12 [TCMDC-139414] | -42.93
O=C(Nc1cccc(CCNCc2ccccc2)c1)Nc1cccc2ccccc12 [TCMDC-141912] | -6.517
COc1ccc(CN2CCN(Cc3cc(Cl)ccc3O)CC2CCO)c(C)c1C (stereo not drawn) [TCMDC-124638] | -22.47
CCc1cc(OC)ccc1C1CCN(CCCCNC(=O)c2ccc(NC(=O)c3ccc(Cl)cc3)cc2)CC1 [TCMDC-138360] | -6.372
c1ccc(CNc2nc(NCCN3CCCCC3)nc3ccccc23)cc1 [TCMDC-137554] | 18.64
Cc1nc2ccc3ccc(CNc4ccc(C(=O)N[C@@H](CCC(=O)O)C(=O)O)c(F)c4)cc3c2c(=O)[nH]1 [TCMDC-138112] | -4.938
COc1ccc2c(c1)[nH]c1c(/C=C/c3ccc([N+](=O)[O-])cc3)nccc12 [TCMDC-125486] | 8.204
O=c1ccccn1CCCC1CCCCN1 (stereo not drawn) [TCMDC-140731] | 9.489
CC(C(=O)Nc1ccc(Br)cc1Br)N1CCN(C(=O)c2ccco2)CC1 (stereo not drawn) [TCMDC-124879] | -7.948
CCCN1CCC(NCc2cn(C)nc2-c2ccc(Oc3ccccc3)cc2)CC1 [TCMDC-124676] | 46.58
COc1cc(OC)c(NC(=O)Nc2ccnc3ccccc23)cc1Cl [TCMDC-139463] | 15
COc1ccc(-c2cccc(NC(=O)c3cccc(Cl)c3)c2)cc1CN1CCCN(C)CC1 [TCMDC-132614] | -18.61
O=C(NCCCNc1nc2ccccc2[nH]1)c1cccc(OC(F)(F)F)c1 [TCMDC-140754] | -24.04
CC(C)COc1ccc(Cl)cc1Cc1ccc(-c2nc3ccc(Cl)cc3[nH]2)o1 [TCMDC-136546] | -3.56
O=C(NCCc1ccccc1)N(Cc1ccc(-c2cccc(CN3CCNCC3)c2)cc1)C1CCN(Cc2ccccc2)CC1 [TCMDC-139635] | 105.4
COc1ccc(-c2cccc(CNC3CCN(C)CC3)c2)cc1S(=O)(=O)NCc1ccccc1 [TCMDC-132375] | 75.59
Cc1ccc(NC(=O)c2cc(Br)cc(N3CCCN(C)CC3)c2)cc1F [TCMDC-135143] | -89.56
CCN(CCCN1CCCCC1)c1cc(C)nc(Nc2ccc(C(F)(F)F)cc2)n1 [TCMDC-132435] | 28.95
Cc1noc(C)c1-c1cccc(CNCc2ccc(-c3ccc(-c4nc5cc(C(F)(F)F)ccc5[nH]4)cc3)cc2)c1.O=C(O)C(F)(F)F [TCMDC-133058] | 15.98
Cc1cc(N(C)C)nc(Nc2ccc(NC(=O)COc3ccccc3)cc2)n1 [TCMDC-124975] | -15.54
CC(C)C(=O)NC(Nc1ccc([N+](=O)[O-])cc1)C(Cl)(Cl)Cl (centres unmarked) [TCMDC-125799] | 71.39
